The whole screen tested about 340,000 compounds, of which about 8,500 (2.5%) were called active.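 How the source made its calls: active means melting temperature shift of at least 10% of the positive control shift, at one fixed dose; inactive means the rest.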 What follows is part of a selection rich in actives, with near analogues and random picks from the rest.

The assay deals with Glutamate receptor ionotropic, NMDA 3A (GRIN3A) ligand-binding domain. In words: NR3A LBD thermal stabilization by compounds – biophysical, differential scanning fluorimetry, uHTS, primary screen (AID 1259313). The settings on record: at 25 µM, hits give high values, 0% = protein alone, 100% = glycine-bound protein. For orientation: In DSF a fluorescence change marks the thermal transition of the protein.
Turning to `COC(=O)[C@]1(Cc2ccccc2)N[C@H](CN(C)S(=O)(=O)c2ccc(F)cc2)[C@@H]2C(=O)N(Cc3ccccc3)C(=O)[C@@H]21`, the Tm shift relative to glycine control was 0.82% (inactive).

`COc1cc(OC)cc(C(=O)NCC(=O)N2CCCCCCC2)c1`: the Tm shift relative to glycine control was 3.22% (inactive).

In the case of `Cc1ccc(Nc2nc(N)nc(CN3CCN(Cc4ccccc4)CC3)n2)cc1Cl`, the Tm shift relative to glycine control was -0.21% (inactive).

`CCCN(CCC)c1c([N+](=O)[O-])c(=O)oc2ccccc12`: the Tm shift relative to glycine control is -4.15% (inactive).

Regarding `CC(=NNC(=O)c1ccc2nc[nH]c2c1)c1ccc(Br)cc1`, the Tm shift relative to glycine control is -13% (inactive).

As for `COCCN(CCOC)S(=O)(=O)c1ccc(/C(O)=C(\C#N)c2nc3ccccc3[nH]2)cc1`, the Tm shift relative to glycine control was 0.08% (inactive).

As to `S=C(NCc1ccc(Cl)cc1)NC12CC3CC(CC(C3)C1)C2`, the Tm shift relative to glycine control was 15.2% (active).

In the case of `O=C(COC(=O)C1CC2CCCC(C1)C2=O)NC(=O)c1ccccc1` (stereo not drawn), the Tm shift relative to glycine control was -1.22% (inactive).

Take `C[C@@H](NC(=O)OC(C)(C)C)c1nnc(S(=O)(=O)Cc2ccccc2)o1`: the Tm shift relative to glycine control was 0% (inactive).

Take `COc1ccc(C(=O)C2CCCN(Cc3cccn3-c3ccccn3)C2)c(C)c1` (stereo not drawn): the Tm shift relative to glycine control was 0% (inactive).

In the case of `CNC1(c2nnnn2-c2c(C)cccc2C)CCOC(C)(C)C1` (stereo not drawn), the Tm shift relative to glycine control is 0.08% (inactive).

As for `Cc1cccc([C@H]2[C@@H]3C=CC[C@@H](C)[C@@H]3C(=O)N2Cc2ccccc2)c1`, the Tm shift relative to glycine control is 0.67% (inactive).

Take `COc1ccc(/C=N/N=C/c2c[nH]c(=O)c(C#N)c2Nc2ccccc2)cc1`: the Tm shift relative to glycine control is 35.8% (active).

With `Cc1cc(C)c2nc(NC(=O)C3CCCO3)sc2c1` (stereo not drawn), the Tm shift relative to glycine control was -0.2% (inactive).

Turning to `CC(=O)c1ccc(OCCCC(=O)Nc2ccc(C)c(S(=O)(=O)N3CCOCC3)c2)cc1`, the Tm shift relative to glycine control was 1.04% (inactive).

With `O=C(CN1CCOCC1)N/N=C/c1ccc(-c2ccc(Br)cc2)o1`, the Tm shift relative to glycine control was -2.4% (inactive).

`Cc1cccc(C(=O)Nc2ccccc2C(=O)NCc2cccnc2)c1`: the Tm shift relative to glycine control was -0.85% (inactive).

For the molecule `COc1ccc(CCNC(=O)CCCCCNC(=O)N2CCn3c2nc2ccccc23)cc1OC`, the Tm shift relative to glycine control is -1.29% (inactive).

With `c1ccc(COc2ccccc2CNCc2cccnc2)cc1`, the Tm shift relative to glycine control is -0.7% (inactive).

In the case of `O=C1COc2ccc(NC(=O)N3CCN(c4ccc(F)cc4)CC3)cc2N1`, the Tm shift relative to glycine control is -1.31% (inactive).

As for `O=C(CCNS(=O)(=O)c1ccc(Br)s1)NCc1ccccc1Cl`, the Tm shift relative to glycine control was -2.24% (inactive).

Regarding `CCOC(=O)C1CCCN(C(=O)Cn2ncc3c(=O)oc4ccc(C)cc4c32)C1` (stereo not drawn), the Tm shift relative to glycine control was -4.2% (inactive).

`Cc1nn(-c2ccccc2)c(Cl)c1/C=C/C(=O)c1ccc(O)cc1`: the Tm shift relative to glycine control is 15.2% (active).

Turning to `Cc1cc(=O)oc2cc(OCC3CC(c4ccccc4Cl)=NO3)ccc12` (stereo not drawn), the Tm shift relative to glycine control is 11.5% (active).

For the molecule `O=C1CSC(c2ccc(Cl)cc2)N1` (stereo not drawn), the Tm shift relative to glycine control is 0.65% (inactive).

`Oc1[nH]c2ccccc2c1N=Nc1c(F)c(F)c(F)c(F)c1F`: the Tm shift relative to glycine control was 9.33% (inactive).

`Cc1ccccc1N/C(SCc1ccc(Cl)cc1)=C(/C#N)C(N)=O`: the Tm shift relative to glycine control is -24% (inactive).

Consider `COc1cc(C(=O)NCC(=O)N2CC=C(c3ccccc3)CC2)cc(OC)c1OC`, for which the Tm shift relative to glycine control is 0.85% (inactive).

For `CC(C)n1cnc2c(Nc3cccc(Cl)c3)nc(N(CCO)CCCO)nc21`, the Tm shift relative to glycine control was 1.29% (inactive).

For the molecule `Oc1ccccc1C1=NN(c2ccccc2)C(c2ccccc2)C1` (stereo not drawn), the Tm shift relative to glycine control was 11.9% (active).

Regarding `CN(Cc1ccco1)S(=O)(=O)c1nnc(NC(=O)c2ccccc2)s1`, the Tm shift relative to glycine control was -1.03% (inactive).

In the case of `COc1ccc(NC(=O)CN2C(=O)CSc3ccc(S(=O)(=O)N4CCC(C)CC4)cc32)cc1`, the Tm shift relative to glycine control is -2.6% (inactive).

With `CC(=O)NC(Cc1c[nH]c2ccccc12)C(=O)NCCc1ccccc1` (stereo not drawn), the Tm shift relative to glycine control is 1.08% (inactive).

Take `O=C(NCc1ccccn1)C1CCN(S(=O)(=O)c2ccc(Br)cc2)CC1`: the Tm shift relative to glycine control was -1.11% (inactive).

Take `Cc1cc(NC(=O)c2ccco2)c(=O)n(Cc2c(F)cccc2Cl)c1`: the Tm shift relative to glycine control is -1.84% (inactive).

`COc1ccc(CCN2CC(C(=O)OCC(=O)NCc3ccccc3Cl)CC2=O)cc1OC` (stereo not drawn): the Tm shift relative to glycine control is -0.25% (inactive).

Take `CN(NC(=O)C1CC(=O)N(c2ccccc2)C1)C1=NS(=O)(=O)c2ccccc21` (stereo not drawn): the Tm shift relative to glycine control was -0.38% (inactive).

Turning to `COc1ccccc1NC(=O)CN(c1ccccc1OC)S(=O)(=O)c1ccccc1`, the Tm shift relative to glycine control is 0.31% (inactive).

For `CCCCNC(=O)c1onc(CSc2cccc(OC)c2)c1C(=O)O`, the Tm shift relative to glycine control was 3.23% (inactive).

Regarding `O=C(CN(Cc1ccc(Br)cc1)S(=O)(=O)c1ccccc1)NCc1ccncc1`, the Tm shift relative to glycine control is 0.51% (inactive).

On to `Cc1cc(C(=O)N2CCC(C(=O)O)CC2)c(C(F)(F)F)o1`, for which the Tm shift relative to glycine control is 2.93% (inactive).

`COc1ccccc1CNC(=O)C1CCN(S(=O)(=O)c2ccc3c(c2)OCCO3)CC1`: the Tm shift relative to glycine control was 6.45% (inactive).

Turning to `CN(NC(=O)c1ccccc1F)c1nc(C(F)(F)F)nc2ccccc12`, the Tm shift relative to glycine control was 0.16% (inactive).

On to `COc1ccc(C)cc1S(=O)(=O)Nc1cccc(Cl)c1Cl`, for which the Tm shift relative to glycine control was -5.61% (inactive).

With `CCn1c(=S)sc2c(=O)n(CC(=O)Nc3cccc(Br)c3)c(C)nc21`, the Tm shift relative to glycine control was 19% (active).

As for `N#CCCN(C(=O)COC(=O)C1CCN(c2ccc(C(F)(F)F)cn2)CC1)c1ccc(F)cc1`, the Tm shift relative to glycine control was 1.13% (inactive).

In the case of `COc1cccc(NC(=O)CN(C)C(=O)/C=C/c2cn(-c3ccccc3)nc2-c2cccs2)c1`, the Tm shift relative to glycine control is 10.7% (active).

As for `CCCCCCCCCCOC(=O)Cn1c(COc2ccc(C)cc2)[n+](C)c2ccccc21`, the Tm shift relative to glycine control is -408% (inactive).

As to `c1cnc(N2CCN(c3ccc4ccccc4n3)CC2)nc1`, the Tm shift relative to glycine control is -1.6% (inactive).

As to `COC(=O)[C@]1(Cc2ccccc2)N[C@H](CN(C)S(=O)(=O)c2ccc(OC(F)(F)F)cc2)[C@@H]2C(=O)N(C)C(=O)[C@@H]21`, the Tm shift relative to glycine control was -3.1% (inactive).

For `O=C(CNS(=O)(=O)c1ccc2ccccc2c1)Nc1ccc(F)c(F)c1F`, the Tm shift relative to glycine control is 35% (active).

As for `COc1ccc(-c2nc(N)ncc2-c2ccc(Cl)cc2)c(O)c1`, the Tm shift relative to glycine control is -3.97% (inactive).

Consider `N#CC1=C(N)Oc2cc(O)ccc2C1C1CCCCC1` (stereo not drawn), for which the Tm shift relative to glycine control was 12% (active).

Consider `O=C(CSc1ccc(C(F)(F)F)cc1[N+](=O)[O-])NCCOc1ccccc1`, for which the Tm shift relative to glycine control was -6.06% (inactive).

On to `CCOc1ccccc1-c1cc(C(=O)N/N=C(\C)c2cccnc2)c2ccccc2n1`, for which the Tm shift relative to glycine control is -0.86% (inactive).

On to `Cc1ccccc1N(C(=O)Cc1cccs1)C(C(=O)NC1CCCCC1)c1cn(C)nc1C` (stereo not drawn), for which the Tm shift relative to glycine control was -0.71% (inactive).

Consider `CCc1ccc(NC(=O)Cn2nc(C)c([N+](=O)[O-])c2C)cc1`, for which the Tm shift relative to glycine control is -12.5% (inactive).

In the case of `Fc1ccc(NC(=S)N2CCc3[nH]c4ccccc4c3C2)cc1`, the Tm shift relative to glycine control is 13.3% (active).

The values above are taken from PubChem BioAssay AID1259313 (Sanford-Burnham Center for Chemical Genomics, 2017).
